Compounds without any hit were thinned out: in the full panel of roughly 79,000, 15% have a hit. No stated cut-off is given here; in the data, active means growth inhibition above about 70%; inactive means the rest.
Experiments:
[1] = NCI Yeast Anticancer Drug Screen. Data for the rad50 strain (AID 155);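 further: 0% = growth of vehicle-only cultures of the same strain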; conditions: S. cerevisiae rad50 strain growth inhibition; at 50.0 µM; hits give high values
How it was run: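 Yeast carrying a defined DNA repair defect were exposed to test compounds, and growth was compared with vehicle-treated controls to give percent inhibition.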

[2] = NCI Yeast Anticancer Drug Screen. Data for the mec2-1 strain (AID 157); conditions: S. cerevisiae mec2-1 strain, at 50.0 µM, hits give high values
How it was run: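 Strain: mec2-1 (DNA repair/cell cycle alteration). Compound exposure, then growth measured; inhibition expressed relative to vehicle.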

[3] = NCI Yeast Anticancer Drug Screen. Data for the sgs1 mgt1 strain (AID 161);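 further: 0% = growth of cultures given vehicle only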; conditions: S. cerevisiae sgs1 mgt1 strain, at 50.0 µM, hits give high values
How it was run: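 Genetically altered yeast, compound exposure, growth inhibition relative to vehicle.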

[4] = NCI Yeast Anticancer Drug Screen. Data for the cln2 rad14 strain (AID 165);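 further: 0% = growth equal to vehicle treated cultures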; conditions: S. cerevisiae cln2 rad14 strain, at 50.0 µM, hits give high values
How it was run: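 Compounds are applied to the cln2 rad14 yeast strain, and growth is then compared with that of vehicle-treated cultures to give inhibition.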

[5] = NCI Yeast Anticancer Drug Screen. Data for the bub3 strain (AID 167); conditions: S. cerevisiae bub3 mutant strain, at 50.0 µM, hits give high values
How it was run: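 Compounds were applied to a genetically altered yeast strain carrying a cell-cycle control defect. Growth inhibition was scored against vehicle-treated controls.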

[6] = NCI Yeast Anticancer Drug Screen. Data for the mlh1 rad18 strain (AID 175); conditions: S. cerevisiae mlh1 rad18 strain growth inhibition; at 50.0 µM; hits give high values
How it was run: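 Read-out is yeast growth inhibition, calculated against vehicle-only controls. The compound was applied to a strain engineered with DNA damage repair alterations.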

Measured: growth inhibition

CCCCNC(=O)OCc1cnc(C)n1Cc1ccccc1
inactive: [1] 2.8% | [2] -0.3% | [3] 6% | [4] 4.95% | [5] 4.1% | [6] 10.2%

NC(N)=NC(=O)c1ccc(N)cc1
inactive: [1] -13.6% | [2] -2.25% | [3] -0.1% | [4] -7.35% | [5] -3.4% | [6] 23.5%

CSS(=O)(=O)C(c1ccccc1)c1ccccc1
inactive: [1] -14.6% | [2] 2.55% | [3] -2.1% | [4] -2.45% | [5] 60.2% | [6] -14.8%

O=Nc1c(-c2ccccc2)nnc(-c2ccccc2)c1N=O
inactive: [1] -24.9% | [2] 6.95% | [3] -0.3% | [4] -54.8% | [5] 34.7% | [6] -6.2%

NC(=O)C(C(N)=O)c1ccnc2ccccc12
inactive: [1] 8.6% | [2] -2.65% | [3] -16% | [4] -16.8% | [5] -2.1% | [6] 10.9%

CCCC(C)C(SC(CC)C(N)=O)C(=O)O (configuration not stated)
inactive: [1] -3.5% | [2] -5.15% | [3] 5.1% | [4] -12.8% | [5] 10.5% | [6] -9.15%

CCCC(=O)C(N)Cc1ccccc1 (configuration not stated)
inactive: [1] -3.8% | [2] -6.1% | [3] -6% | [4] 12.3% | [5] 12.2% | [6] -6.3%

O=C1NC2c3ccccc3CCC12 (configuration not stated)
inactive: [1] -1.55% | [2] -5.45% | [3] -1.5% | [4] -71.8% | [5] 8.65% | [6] -4.5%

CCN=C(c1ccccc1)N(O)c1ccccc1
inactive: [1] -10.7% | [2] 9.2% | [3] -3.15% | [4] 6.35% | [5] 7.7% | [6] -14.1%

O=C(O)c1ccccc1Nc1ccccc1[N+](=O)[O-]
inactive: [1] -4% | [2] 22.5% | [3] 17.2% | [4] 8.15% | [5] 27.1% | [6] 17.6%

O=c1[nH]c2cc(Cl)ccc2nc1/C=C(\O)c1ccc2ccccc2c1
inactive: [1] 27.2% | [2] -5.2% | [3] -6.3% | [4] -3.85% | [5] -16.6% | [6] 25.4%

CCC(CO)(C(=O)O)c1ccccc1 (configuration not stated)
inactive: [1] 1.85% | [2] 22.2% | [3] 4.95% | [4] 46.9% | [5] 4.6% | [6] 2.3%

O=C1NC2Cc3ccccc3C(C2)O1 (configuration not stated)
inactive: [1] 2.8% | [2] -0.9% | [3] 1.85% | [4] -1.95% | [5] 15.9% | [6] 11.8%

Cc1cc(C)n(C2OC(CO)C(O)C(O)C2O)c(=S)c1C#N (configuration not stated)
inactive: [1] 21.1% | [2] 14.8% | [3] 29.6% | [4] 5.4% | [5] 8.4% | [6] 35.4%

O=c1c(-c2ccc(O)cc2)coc2cc(OC3OC(CO)C(O)C(O)C3O)cc(O)c12 (configuration not stated)
inactive: [1] -35.5% | [2] -26.8% | [3] -40.8% | [4] -10.7% | [5] -60.2% | [6] -83.3%

CS(=O)(=O)CCCCCCCCCCC(=O)O
inactive: [1] -5.4% | [2] 13.6% | [3] 3.4% | [4] 3.95% | [5] 10.4% | [6] 15.4%

O=C(C(=O)c1cccs1)c1cccs1
inactive: [1] 3.1% | [2] 9.05% | [3] 34.4% | [4] 6.15% | [5] -17.5% | [6] 22.5%

C=CC1ON(C)CCc2cc(OC)c(OC)cc21 (configuration not stated)
inactive: [1] -4.9% | [2] -1% | [3] -53.5% | [4] 15.1% | [5] -1.8% | [6] -9.9%

CCOC(=S)Sc1ccc2c(c1)-c1ccc(F)cc1C2=O
inactive: [1] 7% | [2] 6.3% | [3] 2.1% | [4] 10.2% | [5] -3.85% | [6] -1.65%

Cc1cc(S(=O)(=O)Nc2n[nH]c(Nc3ccccc3)n2)c(SCC(=O)O)cc1Cl
inactive: [1] 11.3% | [2] 52.8% | [3] 51.2% | [4] -0.25% | [5] -4.2% | [6] 23.1%

O=C(Nc1ccc(S(=O)(=O)NC2CCCCC2)cc1)Oc1ccc([N+](=O)[O-])cc1
inactive: [1] 32.5% | [2] 3.55% | [3] 18.4% | [4] 10.8% | [5] 8.4% | [6] 19.4%

O=[N+]([O-])c1cccc(-c2cc(-c3cccs3)cc(-c3ccccc3)n2)c1
inactive: [1] 6.7% | [2] 3.95% | [3] -1.95% | [4] -1.4% | [5] 2.85% | [6] 4.95%

O=CN(Cc1ccccc1)Cc1ccccc1
inactive: [1] 5.15% | [2] 8.2% | [3] 3.65% | [4] 0.95% | [5] -3.8% | [6] -12.6%

O=C1C(=O)c2ccc3c(c2-c2cc4c(cc21)OCO4)OCO3
inactive: [1] -5.55% | [2] -17.1% | [3] -14.9% | [4] -5.55% | [5] -27.5% | [6] 18%

CS(=O)CC(Nc1ccccc1)c1ccccc1 (configuration not stated)
inactive: [1] -3.75% | [2] -12.8% | [3] -10.6% | [4] 2% | [5] -25.6% | [6] -3.45%

CN1C(c2ccccc2)=C(C#N)C(=O)CC(c2cccs2)N1C (configuration not stated)
inactive: [1] -8% | [2] 7.45% | [3] 33.6% | [4] -1.5% | [5] 8.15% | [6] 8.25%

CC1COC(C)(C2CC2)O1 (configuration not stated)
inactive: [1] 6.6% | [2] 9.95% | [3] -24.4% | [4] -13.7% | [5] 7.45% | [6] 6.5%

Cc1cc(C)nc(C)c1
inactive: [1] -22.2% | [2] -15.1% | [3] -14.2% | [4] -11.1% | [5] -3.4% | [6] 23.9%

O=C(O)c1c(Br)c(Br)c(Br)c(Br)c1C(=O)Nc1ccccc1C(F)(F)F
inactive: [1] -8.55% | [2] -11.4% | [3] -2.65% | [4] -2.75% | [5] 8.05% | [6] -12.2%

NCCCCN(CCCN)Cc1ccccc1
inactive: [1] -4.8% | [2] -1.25% | [3] -17.1% | [4] 11.6% | [5] -4% | [6] -58.9%

C=C(C)C(C)(C)/C(C)=N\Nc1ccc([N+](=O)[O-])cc1[N+](=O)[O-]
inactive: [1] -0.15% | [2] -7.6% | [3] 6.2% | [4] -23.5% | [5] -0.15% | [6] -8.75%

O=C1c2ccccc2C(=O)N1C/C=C/CN1C(=O)c2ccccc2C1=O
inactive: [1] 6.85% | [2] -5.7% | [3] 12.2% | [4] -9.4% | [5] 8.05% | [6] 2.5%

C(=N\N1CCN(/N=C/c2c[nH]c3ccccc23)CC1)/c1c[nH]c2ccccc12
inactive: [1] 10.3% | [2] -11.5% | [3] -12.8% | [4] -1.05% | [5] 0.7% | [6] -3.05%

NNC(=O)c1ccccc1Cl
inactive: [1] -11.2% | [2] -21.1% | [3] -11.9% | [4] 0.4% | [5] -3.8% | [6] -25.9%

CN(C(=O)Sc1ccc([N+](=O)[O-])cc1)c1ccc([N+](=O)[O-])cc1
inactive: [1] 1.3% | [2] 15.2% | [3] 9.8% | [4] 4.05% | [5] 31.4% | [6] 21.3%

N#Cc1c(C(F)(F)F)cc(-c2cccs2)nc1SC(C(=O)Nc1c(F)cccc1F)c1ccccc1 (configuration not stated)
inactive: [1] 15.8% | [2] -19.6% | [3] 23% | [4] 20.2% | [5] 15% | [6] 25.9%

C=C(c1ccccc1)N1N=NC2CCOC21 (configuration not stated)
inactive: [1] -4.25% | [2] -10% | [3] 4.2% | [4] -20.6% | [5] -16.8% | [6] -8.65%

c1ccc(-c2nnn(-n3nnc(-c4ccccc4)n3)n2)cc1
inactive: [1] -13% | [2] 12.3% | [3] 10.9% | [4] -5.55% | [5] 1.3% | [6] 25.5%

CCCC(C)NC(=O)c1ccc(Cl)c(Cl)c1 (configuration not stated)
inactive: [1] 0.25% | [2] 4.9% | [3] 13.1% | [4] 8.3% | [5] 9.15% | [6] 24.6%

N#C[C@H]1CC2C=CC1C2 (some centres not stated)
inactive: [1] 12.2% | [2] -20% | [3] 0.7% | [4] 8.2% | [5] 0.8% | [6] 15.7%

COc1ccc(CCc2cc(OC)c(O)c(OC)c2)cc1
inactive: [1] 18.5% | [2] 14.8% | [3] 36% | [4] 19% | [5] 30.1% | [6] 41%

CCOC(=O)c1cccc(NC(=O)CCl)c1
inactive: [1] 43.2% | [2] 30.1% | [3] 37.6% | [4] 26% | [5] 39.9% | [6] 49.5%

Reference: PubChem BioAssay (NCI)
